Rows were chosen to be rich in hits. Some 2.3% of all compounds tested hit in one or more screens of this group.
CHRM1 PAM – potentiates human M1 receptor response to acetylcholine. CHO-K1 hM1, Fluo-8 calcium fluorescence, ACh EC20; 0% = ACh EC20, 100% = maximal ACh. activation, % at 3 µM. P11229. hit rate 0.088% among 360,000; in the data active means activation above about 19%, passing the limit was not always enough
Target sequence (P11229 whole entry, looked up): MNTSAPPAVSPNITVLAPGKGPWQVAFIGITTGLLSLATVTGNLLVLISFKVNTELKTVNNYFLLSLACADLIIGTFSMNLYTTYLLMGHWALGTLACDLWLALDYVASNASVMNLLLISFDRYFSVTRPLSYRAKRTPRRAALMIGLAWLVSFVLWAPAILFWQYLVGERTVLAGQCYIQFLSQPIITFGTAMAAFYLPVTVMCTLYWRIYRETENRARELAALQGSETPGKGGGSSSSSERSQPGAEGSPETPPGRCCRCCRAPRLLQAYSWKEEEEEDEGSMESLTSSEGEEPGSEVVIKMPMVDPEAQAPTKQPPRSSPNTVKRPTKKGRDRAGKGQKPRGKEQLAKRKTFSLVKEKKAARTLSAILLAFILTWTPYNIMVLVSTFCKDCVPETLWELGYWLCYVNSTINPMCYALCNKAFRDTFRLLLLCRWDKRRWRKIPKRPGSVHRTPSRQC
CHO-K1 Ca antag – nonselective inhibitor or artifact in parental CHO-K1 cells; inhibition, % at 3 µM; ATP-induced calcium, Fluo-8 fluorescence; AID 602250; hit rate 0.6% among 360,000;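 active means inhibition above a per-plate cutoff, the plate's mean sample inhibition plus 3 SD, cut at about 24% in these data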;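 further: 0% = DMSO plus EC80 ATP and 100% = DMSO alone without ATP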
M1 PAM parental – counter-screen for M1 PAMs: effect in parental CHO-K1 cells; hit rate 0.02% among 360,000; AID 602247; ATP EC20, Fluo-8 calcium fluorescence; 0% at ATP EC20, 100% at ATP max; activation, % at 3 µM;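 active means activation above the run cutoff, the mean activation of all test compounds plus 3 SD, cut at about 40% in these data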;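 further: peak over basal fluorescence ratio in a 140 s read after ATP addition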
M1 ag – human M1 muscarinic receptor agonism. activation, % at 3 µM. P11229. CHO-K1 hM1, Fluo-8 calcium fluorescence, agonist mode; 0% DMSO, 100% acetylcholine EC100. hit rate 0.33% among 360,000. AID 588814;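 active means activation above the run's mean compound activation plus 3 SD, cut at about 16% in these data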;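 further: peak over basal fluorescence ratio within a 140 s kinetic read after compound addition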
M1 antag – human CHRM1 antagonism | AID 588852 | inhibition, % at 3 µM | P11229 | CHO-K1 hM1, Fluo-8 calcium fluorescence, ACh EC80 antagonist | hit rate 1.3% among 360,000;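 active means percent inhibition above its own plate's cutoff, namely the mean of that plate's compound wells plus 3 SD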;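 further: peak over basal fluorescence ratio during 140 s after agonist addition; 0% = ACh EC80 plus DMSO and 100% = DMSO alone without agonist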
CHO-K1 Ca ag – M1 agonist counterscreen hit in parental CHO-K1 cells; hit rate 0.48% among 360,000; Fluo-8 calcium fluorescence; scaled to maximal ATP response, vehicle zero; activation, % at 3 µM; in the data active means activation above about 15%;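 further: untransfected CHO-K1 host cells lacking M1 receptor as counterscreen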
Numbers without * were called inactive.

For CCCC(=O)Nc1cc(-c2nn(C)c(=O)c3ccccc23)ccc1OC the results were CHRM1 PAM 9.9, CHO-K1 Ca antag 24.4*, M1 PAM parental -1.5, M1 ag -3.0, M1 antag 1.9 and CHO-K1 Ca ag -0.6.
Screening Cc1c(Br)c([N+](=O)[O-])nn1C(C)C(=O)N1CCc2ccccc2C1 (centres undefined) returned CHRM1 PAM -23.5, CHO-K1 Ca antag -6.1, M1 PAM parental 6.5, M1 ag -5.8, M1 antag 72.6* and CHO-K1 Ca ag 3.4.
For CCCc1ncc(CN2CCC(C(=O)Nc3cccc(-c4cscn4)c3)CC2)cn1 the results were CHRM1 PAM -2.2, CHO-K1 Ca antag -15.1, M1 PAM parental -6.7, M1 ag -3.0, M1 antag 2.6 and CHO-K1 Ca ag 3.6.
Screening CC(O)CN(CC(C)O)c1ccc2c(c1)Cc1cc([N+](=O)[O-])ccc1-2 (centres undefined) returned CHRM1 PAM -29.5, CHO-K1 Ca antag 59.6*, M1 PAM parental -20.3, M1 ag 133.7*, M1 antag 70.7* and CHO-K1 Ca ag 173.6*.
`Cc1[nH]c2ccccc2c1/C=N/Nc1ccc([N+](=O)[O-])cc1` gave CHRM1 PAM -10.4, CHO-K1 Ca antag 33.5*, M1 PAM parental -0.3, M1 ag 16.0*, M1 antag 35.0* and CHO-K1 Ca ag 20.6*.
COc1ccc(S(=O)(=O)N2CCCC2C(=O)n2nc(C)cc2C)cc1 (centres undefined) was read as CHRM1 PAM -7.1, CHO-K1 Ca antag 30.1*, M1 PAM parental -14.7, M1 ag -5.3, M1 antag 6.3 and CHO-K1 Ca ag -0.5.
For CCN(CC)CCOC(=O)C(c1ccccc1)C1CCCCC1 (centres undefined) the results were CHRM1 PAM -26.8, CHO-K1 Ca antag 4.2, M1 PAM parental -7.3, M1 ag -6.8, M1 antag 99.1* and CHO-K1 Ca ag 0.0.
`CCOc1ccc(N2CC(C(=O)Nc3ccccc3C(=O)NC3CC3)CC2=O)cc1` (centres undefined) gave CHRM1 PAM 11.4, CHO-K1 Ca antag -15.2, M1 PAM parental 8.1, M1 ag 5.5, M1 antag 0.0 and CHO-K1 Ca ag 0.6.
Cc1ccc(S(=O)(=O)c2nnn3c2nc(NCCCN2CCCC2=O)c2ccccc23)cc1C was read as CHRM1 PAM -6.1, CHO-K1 Ca antag -2.2, M1 PAM parental -18.4, M1 ag -5.2, M1 antag 12.8 and CHO-K1 Ca ag 2.1.
For O=S1(=O)CC=C(CSc2nc3ccccc3[nH]2)C1 the results were CHRM1 PAM -19.5, CHO-K1 Ca antag 13.3, M1 PAM parental -6.9, M1 ag -10.6, M1 antag 26.1* and CHO-K1 Ca ag -0.1.
For CN(c1ccccc1C(=O)Nc1ccc(S(=O)(=O)N2CCOCC2)cc1)S(=O)(=O)c1ccccc1 the results were CHRM1 PAM -26.8, CHO-K1 Ca antag 11.2, M1 PAM parental -12.0, M1 ag -11.0, M1 antag 42.7* and CHO-K1 Ca ag 0.7.
`CCN(CC)c1ccc(/C=C2\C(=O)c3ccc(C(=O)O)cc3C2=O)cc1` gave CHRM1 PAM -28.9, CHO-K1 Ca antag 22.0, M1 PAM parental -7.3, M1 ag 126.2*, M1 antag 62.3* and CHO-K1 Ca ag 37.6*.
COc1ccccc1C(=O)NC(=O)COC(=O)c1cc[n+]([O-])cc1 was read as CHRM1 PAM 3.0, CHO-K1 Ca antag -1.5, M1 PAM parental -5.4, M1 ag 1.5, M1 antag 1.2 and CHO-K1 Ca ag 1.1.
Cc1ccc(C(C)NC(=O)c2ccc3c(c2)OCO3)cc1C (centres undefined) was read as CHRM1 PAM 1.2, CHO-K1 Ca antag -7.8, M1 PAM parental -7.0, M1 ag -1.1, M1 antag 6.7 and CHO-K1 Ca ag 2.0.
For COC(=O)CCC(=O)OC1(C)C(=O)C=C2C=C(C3CC3)N(c3ccccc3)C=C2C1=O (centres undefined) the results were CHRM1 PAM -17.6, CHO-K1 Ca antag 21.8, M1 PAM parental -20.6, M1 ag -4.8, M1 antag 28.4* and CHO-K1 Ca ag -0.9.
For CN(c1ccc(OCC(=O)OCC(=O)Nc2ccc([N+](=O)[O-])cc2)cc1)S(=O)(=O)c1cccs1 the results were CHRM1 PAM -9.1, CHO-K1 Ca antag -2.0, M1 PAM parental 0.6, M1 ag 5.0, M1 antag 6.6 and CHO-K1 Ca ag 12.8.
`COc1ccccc1-c1noc(-c2ccccc2C(=O)Nc2ccccc2)n1` gave CHRM1 PAM -12.8, CHO-K1 Ca antag 1.0, M1 PAM parental 1.3, M1 ag -1.3, M1 antag -9.2 and CHO-K1 Ca ag 1.8.
`OC[C@H]1O[C@H](c2nc(-c3nc(-c4cccs4)no3)cs2)C[C@@H]1O` gave CHRM1 PAM 12.8, CHO-K1 Ca antag -4.7, M1 PAM parental 6.3, M1 ag 3.3, M1 antag -15.2 and CHO-K1 Ca ag 0.8.
For C=CCn1c(C)c(C(C)=O)c(N2CCCC2)nc1=S the results were CHRM1 PAM -19.8, CHO-K1 Ca antag 0.4, M1 PAM parental 1.2, M1 ag -5.7, M1 antag 97.9* and CHO-K1 Ca ag -0.2.
CCN(CC)CCOC(=O)C1c2ccccc2Oc2ccccc21 was read as CHRM1 PAM -21.8, CHO-K1 Ca antag -3.8, M1 PAM parental 5.4, M1 ag -8.6, M1 antag 98.9* and CHO-K1 Ca ag 0.9.
Screening O=C1CC(O)(C(F)(F)F)Oc2c1ccc1ccccc21 (centres undefined) returned CHRM1 PAM -6.3, CHO-K1 Ca antag -1.1, M1 PAM parental 2.7, M1 ag 6.4, M1 antag 3.0 and CHO-K1 Ca ag 27.5*.
CCN(C[C@H]1N[C@@](CC)(C(=O)OC)[C@H]2C(=O)N(C)C(=O)[C@@H]12)C(=O)c1ccccc1 was read as CHRM1 PAM 9.1, CHO-K1 Ca antag -18.0, M1 PAM parental 10.5, M1 ag -2.5, M1 antag -21.3 and CHO-K1 Ca ag 0.6.
`Cc1cc(C(=O)NC2CCCc3c2cnn3-c2ccc(C(C)(C)C)cc2)nn1C` (centres undefined) gave CHRM1 PAM -6.9, CHO-K1 Ca antag 24.9*, M1 PAM parental -9.5, M1 ag 1.9, M1 antag 32.8* and CHO-K1 Ca ag 11.9.
Screening COc1cc(/C=C2/SC(=S)N(Cc3ccccc3)C2=O)ccc1OCC(=O)O returned CHRM1 PAM 15.1, CHO-K1 Ca antag -0.1, M1 PAM parental 18.4, M1 ag 1.0, M1 antag -10.3 and CHO-K1 Ca ag 1.3.
CCC(=O)OCC(=O)[C@@]1(OC(=O)CC)[C@@H](C)C[C@H]2[C@@H]3CCC4=CC(=O)C=C[C@]4(C)[C@@]3(Cl)[C@@H](O)C[C@@]21C was read as CHRM1 PAM -7.7, CHO-K1 Ca antag 1.4, M1 PAM parental 10.8, M1 ag -2.1, M1 antag -17.6 and CHO-K1 Ca ag 0.6.
For COCCn1nnnc1C(c1cccc(OC)c1OC)N1CCN(C(=O)c2ccco2)CC1 (centres undefined) the results were CHRM1 PAM 6.7, CHO-K1 Ca antag -10.5, M1 PAM parental 3.9, M1 ag -2.2, M1 antag -2.1 and CHO-K1 Ca ag 0.2.
`Cc1ccsc1/C=N/NC(=O)c1nnn(-c2nonc2N)c1C(C)C` gave CHRM1 PAM 1.4, CHO-K1 Ca antag -13.5, M1 PAM parental 15.3, M1 ag 4.0, M1 antag -7.6 and CHO-K1 Ca ag 6.5.
